# Measurements reported in PubChem BioAssay (Tox21).
# Several values for one entry are separate records, joined by “and”; a condition that tells them apart may be missing. Equal values may be shown once. Records with an inconclusive call do not appear. A call without a number means that no potency is given here. The source holds several records for some structures; these can differ, active in one and inactive in another. Activity calls are given as the source filed them. Unless noted, calls come from the whole dose curve; as a rule, active = well fitted curve in the direction sought with a large enough effect in the repeat runs; inconclusive = weak or mixed curves; inactive = no such curve, though single readings can be large; an effect the other way counts as inactive or inconclusive.
# How the values were obtained:
# [1] = qHTS assay to identify small molecule antagonists of the sonic hedgehog signaling (Shh) pathway (AID 1259369; calls by dose curve; note: nearly all actives have a fitted effect of over 45% in size; note: potency is the fitted concentration of half-maximal effect)
# In short: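 Stable Gli1-Luc reporter NIH/3T3 clone; quantitative HTS in stimulated mode with conditioned medium. Luminescence measured after 24hr compound treatment at 37 C.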
# [2] = biological target: Estrogen receptor beta (Homo sapiens) (UniProt Q92731); assay: qHTS assay to identify small molecule agonists of the estrogen receptor beta (ER-beta) signaling pathway (AID 1259377; active = well fitted activation curve with a large enough effect in the signal ratio in the repeat runs, not every such curve was filed as active; the % refers to the signal ratio)
# In short: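 HEK293T ER-beta-UAS-bla; 2% charcoal-stripped FBS; cells pre-incubated 6 hr, compound 16 hr, 37C/5% CO2; LiveBLAzer B/G FRET substrate 2 h RT; fluorescence intensity read.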
# [3] = biological target: Estrogen receptor beta (Homo sapiens) (UniProt Q92731); assay: qHTS assay to identify small molecule antagonists of the estrogen receptor beta (ER-beta) signaling pathway (AID 1259378; active = well fitted inhibition curve with a large enough effect in the signal ratio in the repeat runs, not every such curve was filed as active; the % refers to the signal ratio)
# In short: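 Antagonist mode: compounds added to beta-lactamase reporter HEK293T ER-beta-UAS cells stimulated with E2 (1nM final), 16 hr at 37C. LiveBLAzer B/G FRET substrate, 2 hours room temperature, fluorescence read-out.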
# [4] = qHTS assay to identify small molecule agonists of the androgen receptor (AR) signaling pathway in the presence of an antagonist - cell viability counter screen (AID 1259379); note: nearly all actives have a fitted effect of over 25% in size; note: potency is the fitted concentration of half-maximal effect
# In short: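 Nilutamide-containing (3.0uM final) MDA-kb2 cultures, 3,000 cells/well, were treated with compounds across 15 concentrations. After 16 hr at 37C with no CO2, cell viability was determined by CellTiter-Fluor fluorescence in the luciferase assay wells.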
# [5] = qHTS assay to identify small molecule antagonists of the estrogen receptor beta (ER-beta) signaling pathway - cell viability counter screen (AID 1259382); note: nearly all actives have a fitted effect of over 55% in size; note: potency is the fitted concentration of half-maximal effect
# In short: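 Viability is scored by CellTiter-Glo luminescence (30 min, room temperature) in ER-beta-UAS-bla HEK293T wells already read for reporter fluorescence. Compound exposure lasts 16 hr at 37C alongside 1nM 17-beta-estradiol in charcoal-stripped serum medium.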
# [6] = biological target: Estrogen receptor (Homo sapiens) (UniProt P03372); assay: qHTS assay to identify small molecule agonists of the estrogen receptor alpha (ER-alpha) signaling pathway in the presence of an antagonist (AID 1259383; calls by dose curve; note: top concentration of the series differs between compounds; nearly all actives have a fitted effect of over 15% in size)
# In short: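 Readout was ERE-driven luciferase luminescence in VM7Luc4E2 cells, which express full-length ER-alpha endogenously. Compounds were tested at 15 concentrations for 22hr alongside 10.0nM ICI-182,780 (final concentration).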
# [7] = qHTS assay to identify small molecule agonists or antagonists of the thyroid stimulating hormone receptor (TSHR) signaling pathway - wild type cell line counter screen (AID 1259384; calls by dose curve)
# In short: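 Counter screen in untransfected Hek293: compounds (15-point titration, triplicate) plus phosphodiesterase inhibitor Ro20-1724 added after 18 h plating; 30 min RT. Intracellular cAMP via competitive d2/cryptate immunoassay, 1 h incubation.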
# [8] = biological target: Thyrotropin receptor (Homo sapiens) (UniProt P16473); assay: qHTS assay to identify small molecule antagonists of the thyroid stimulating hormone receptor (TSHR) signaling pathway (AID 1259385; calls by dose curve; note: nearly all actives have a fitted effect of over 20% in size)
# In short: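 Antagonist mode: compound-treated TSHR-expressing HEK293 cells were stimulated with 1.5 ng/mL TSH (final) in presence of Ro20-1724 for 30 min at RT. HTRF cAMP detection after 1 h; each compound tested at 15 concentrations, triplicate.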
# [9] = qHTS assay to identify small molecule agonists of the estrogen receptor alpha (ER-alpha) signaling pathway in the presence of an antagonist - cell viability counter screen (AID 1259386);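 note: cells exposed to compounds for 22 h at 37 °C before the viability read; nearly all actives have a fitted effect of over 30% in size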; note: potency is the fitted concentration of half-maximal effect
# In short: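 In this counter screen, compound effects on VM7Luc4E2 viability were tested in the presence of the antagonist ICI-182,780 at 10.0nM final. Compounds were dosed at 15 concentrations, exposure lasted 22hr, and the CellTiter-Fluor signal was read.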
# [10] = biological target: Progesterone receptor (Homo sapiens) (UniProt P06401); assay: qHTS assay to identify small molecule agonists of the progesterone receptor (PR) signaling pathway (AID 1346784; calls by dose curve; note: nearly all actives have a fitted effect of over 30% in size; note: potency is the fitted concentration of half-maximal effect)
# In short: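 Beta-lactamase reporter read-out: after 16 hr compound treatment at 37C and a further 2 hr at room temperature with LiveBLAzer B/G FRET substrate, fluorescence was measured in PR-UAS-bla HEK 293T cells grown in 2% charcoal-stripped serum.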
# [11] = biological target: Progesterone receptor (Homo sapiens) (UniProt P06401); assay: qHTS assay to identify small molecule antagonists of the progesterone receptor (PR) signaling pathway (AID 1346795; active = well fitted inhibition curve with a large enough effect in the signal ratio in the repeat runs, not every such curve was filed as active; the % refers to the signal ratio; note: potency is the fitted concentration of half-maximal effect)
# In short: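 Read-out is fluorescence from the LiveBLAzer B/G FRET substrate, cleaved by a UAS-controlled beta-lactamase in PR-UAS-bla HEK293T cells after 16 hr exposure to compound plus 1 nM promegestone (final), followed by 2 hr at room temperature.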
# [12] = qHTS assay to identify small molecule antagonists of the progesterone receptor (PR) signaling pathway - cell viability counter screen (AID 1346798);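 note: HEK293T PR-UAS-bla cells stimulated with the agonist R5020; series mostly up to about 92 µM; nearly all actives have a fitted effect of over 50% in size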
# In short: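 HEK293T PR-UAS-bla, 2% charcoal-stripped FBS; 4 hr pre-plate; cpd + R5020, 16 h 37C; LiveBLAzer read first; then CellTiter-Glo 30 min RT, luminescence.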
# [13] = qHTS assay to identify small molecule agonists of the progesterone receptor (PR) signaling pathway - cell viability counter screen (AID 1346799; calls by dose curve; note: nearly all actives have a fitted effect of over 45% in size; note: potency is the fitted concentration of half-maximal effect)
# In short: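 Luminescence from CellTiter-Glo, added after the beta-lactamase FRET read in the same wells, gave cytotoxicity in PR-UAS-bla HEK293T cells treated with compounds for 16 hr at 37C.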
# [14] = qHTS assay to identify small molecule antagonists of the TGF-beta/Smad signaling pathway - cell viability counter screen (AID 1346824); note: nearly all actives have a fitted effect of over 50% in size
# In short: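 Cytotoxicity counter-screen run in the same wells as the beta-lactamase Smad reporter read: CellTiter-Glo luminescence after 30 min at room temperature. HEK 293T SBE-bla cells had 5 hr compound exposure at 37 C with TGF-beta1 (0.25 ng/mL stock).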
# [15] = qHTS assay to identify small molecule agonists of the TGF-beta/Smad signaling pathway (AID 1346859; active = well fitted activation curve with a large enough effect in the signal ratio in the repeat runs, not every such curve was filed as active; the % refers to the signal ratio; note: series mostly up to about 77 µM)
# In short: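 SBE-bla HEK 293T, 4,000 cells/well, plated o/n; cpd in DMSO, 5 hr, 37 C/5% CO2; B/G FRET substrate 2 hr RT; ex 405, em 460/530 nm.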
# [16] = biological target: Thyrotropin-releasing hormone receptor (Homo sapiens) (UniProt P34981); assay: qHTS assay to identify small molecule antagonists of the thyrotropin-releasing hormone receptor (TRHR) signaling pathway (AID 1346877; active = well fitted inhibition curve with a large enough effect in the repeat runs, not every such curve was filed as active; note: series mostly up to about 51 µM)
# In short: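 Kinetic fluorescence (3 min, 1 s resolution) following stimulation with TRH at 1 nM final; HEK293 cells bearing human TRHR; 5 min compound preincubation at RT; concentration-response over 15 points, triplicates.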
# [17] = qHTS assay to identify small molecule agonists of the TGF-beta/Smad signaling pathway - cell viability counter screen (AID 1346829); note: top concentration of the series differs between compounds; nearly all actives have a fitted effect of over 45% in size
# In short: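 Compound-treated SBE-bla HEK 293T cells (5 hr, 37 C) were assessed for viability with CellTiter-Glo in parallel with the reporter read.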
# [18] = biological target: Thyrotropin-releasing hormone receptor (Homo sapiens) (UniProt P34981); assay: qHTS assay to identify small molecule agonists of the thyrotropin-releasing hormone receptor (TRHR) signaling pathway (AID 1346891; calls by dose curve; note: series mostly up to about 58 µM)
# In short: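 Intracellular calcium rise, read as fluorescence every second for 3 min, served as the agonist signal in dye-loaded HEK293 cells expressing TRHR; each compound ran at 15 concentrations in triplicate.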
# [19] = biological target: Androgen receptor (Homo sapiens) (UniProt P10275); assay: qHTS assay to identify small molecule agonists of the androgen receptor (AR) signaling pathway in the presence of an antagonist (AID 1259381; calls by dose curve; note: nearly all actives have a fitted effect of over 15% in size)
# In short: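 Reporter-gene luminescence from MDA-kb2 cells exposed 16hr at 37C (0% CO2) to 15-point compound titrations with 3.0uM final nilutamide as AR antagonist.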
# [20] = qHTS assay to identify small molecule agonists of the estrogen receptor beta (ER-beta) signaling pathway - cell viability counter screen (AID 1259380); note: nearly all actives have a fitted effect of over 30% in size; note: potency is the fitted concentration of half-maximal effect
# In short: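 Steps: plate ER-beta-UAS-bla HEK293T cells, rest 6 hr; add compounds in DMSO; incubate 16 hr at 37C, 5% CO2; add FRET substrate 2 hr; add CellTiter-Glo, wait 30 min at room temperature; read luminescence.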
# Sequence of Estrogen receptor beta (Homo sapiens) (Q92731 whole entry, looked up): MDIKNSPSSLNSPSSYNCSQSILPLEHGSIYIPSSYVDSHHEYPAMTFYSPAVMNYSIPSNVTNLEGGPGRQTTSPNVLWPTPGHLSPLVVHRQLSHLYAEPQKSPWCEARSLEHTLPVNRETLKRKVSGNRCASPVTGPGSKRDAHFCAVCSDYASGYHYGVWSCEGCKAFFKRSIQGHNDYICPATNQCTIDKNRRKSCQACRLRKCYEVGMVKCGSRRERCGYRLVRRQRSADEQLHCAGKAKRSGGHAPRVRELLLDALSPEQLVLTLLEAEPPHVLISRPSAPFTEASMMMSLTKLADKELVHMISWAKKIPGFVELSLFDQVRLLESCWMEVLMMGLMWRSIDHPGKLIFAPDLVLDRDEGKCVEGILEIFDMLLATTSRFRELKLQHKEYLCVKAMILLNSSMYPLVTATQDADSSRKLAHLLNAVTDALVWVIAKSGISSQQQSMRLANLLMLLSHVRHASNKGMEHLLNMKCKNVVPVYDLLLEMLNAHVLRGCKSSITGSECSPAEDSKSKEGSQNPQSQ
# Sequence of Progesterone receptor (Homo sapiens) (P06401 whole entry, looked up): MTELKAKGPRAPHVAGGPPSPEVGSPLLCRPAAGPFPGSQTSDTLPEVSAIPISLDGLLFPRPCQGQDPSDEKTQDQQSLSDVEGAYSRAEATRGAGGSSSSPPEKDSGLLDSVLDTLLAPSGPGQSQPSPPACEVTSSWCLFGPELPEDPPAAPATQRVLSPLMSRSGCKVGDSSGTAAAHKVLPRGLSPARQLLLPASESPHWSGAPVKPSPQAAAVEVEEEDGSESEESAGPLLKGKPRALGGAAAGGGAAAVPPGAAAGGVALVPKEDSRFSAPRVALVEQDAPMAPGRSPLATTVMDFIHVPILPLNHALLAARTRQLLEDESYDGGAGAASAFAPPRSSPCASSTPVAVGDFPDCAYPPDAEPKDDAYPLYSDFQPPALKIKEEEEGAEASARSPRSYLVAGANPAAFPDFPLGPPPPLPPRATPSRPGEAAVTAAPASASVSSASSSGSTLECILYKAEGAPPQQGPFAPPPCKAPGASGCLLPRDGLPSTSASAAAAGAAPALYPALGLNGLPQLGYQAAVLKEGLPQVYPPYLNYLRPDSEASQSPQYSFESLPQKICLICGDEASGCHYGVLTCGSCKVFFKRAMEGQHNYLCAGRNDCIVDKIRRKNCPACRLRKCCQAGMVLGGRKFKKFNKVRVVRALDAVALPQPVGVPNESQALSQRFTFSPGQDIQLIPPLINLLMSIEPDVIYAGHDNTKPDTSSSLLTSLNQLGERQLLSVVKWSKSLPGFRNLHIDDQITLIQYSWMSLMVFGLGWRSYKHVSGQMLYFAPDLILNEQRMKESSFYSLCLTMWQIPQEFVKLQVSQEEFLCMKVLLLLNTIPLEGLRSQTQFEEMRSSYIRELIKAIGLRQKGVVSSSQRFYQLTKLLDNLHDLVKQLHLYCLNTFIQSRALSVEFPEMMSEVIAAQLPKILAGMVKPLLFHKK
# Sequence of Thyrotropin receptor (Homo sapiens) (P16473 whole entry, looked up): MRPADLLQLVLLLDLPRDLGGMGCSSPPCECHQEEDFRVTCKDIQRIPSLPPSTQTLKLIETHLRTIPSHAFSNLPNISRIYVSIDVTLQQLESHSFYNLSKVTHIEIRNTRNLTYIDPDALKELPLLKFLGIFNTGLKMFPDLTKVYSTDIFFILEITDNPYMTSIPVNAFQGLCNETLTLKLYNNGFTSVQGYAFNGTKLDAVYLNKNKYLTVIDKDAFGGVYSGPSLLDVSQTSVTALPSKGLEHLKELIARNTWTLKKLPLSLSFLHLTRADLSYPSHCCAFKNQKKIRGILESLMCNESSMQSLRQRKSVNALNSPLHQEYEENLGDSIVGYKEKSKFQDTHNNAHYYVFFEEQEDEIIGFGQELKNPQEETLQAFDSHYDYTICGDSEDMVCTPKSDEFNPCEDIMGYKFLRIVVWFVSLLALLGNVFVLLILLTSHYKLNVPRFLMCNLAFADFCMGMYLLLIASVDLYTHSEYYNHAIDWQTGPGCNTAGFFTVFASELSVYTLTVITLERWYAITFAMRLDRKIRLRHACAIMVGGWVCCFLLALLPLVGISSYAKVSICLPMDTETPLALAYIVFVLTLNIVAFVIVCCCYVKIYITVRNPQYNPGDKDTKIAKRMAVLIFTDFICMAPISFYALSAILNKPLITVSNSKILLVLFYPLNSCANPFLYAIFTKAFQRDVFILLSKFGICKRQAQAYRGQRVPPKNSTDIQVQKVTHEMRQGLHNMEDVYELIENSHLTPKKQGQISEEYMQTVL
# Sequence of Thyrotropin-releasing hormone receptor (Homo sapiens) (P34981 whole entry, looked up): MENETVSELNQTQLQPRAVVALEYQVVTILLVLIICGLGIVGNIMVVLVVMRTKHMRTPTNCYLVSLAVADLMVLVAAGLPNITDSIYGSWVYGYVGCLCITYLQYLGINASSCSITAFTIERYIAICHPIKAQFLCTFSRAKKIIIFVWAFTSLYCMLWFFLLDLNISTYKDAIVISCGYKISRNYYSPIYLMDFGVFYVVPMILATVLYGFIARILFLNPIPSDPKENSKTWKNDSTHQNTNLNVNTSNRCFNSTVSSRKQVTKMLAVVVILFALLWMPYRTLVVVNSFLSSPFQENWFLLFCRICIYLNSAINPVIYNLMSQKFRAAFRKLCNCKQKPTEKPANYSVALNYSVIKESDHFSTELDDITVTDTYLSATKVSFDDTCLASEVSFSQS
# Sequence of Estrogen receptor (Homo sapiens) (P03372 whole entry, looked up): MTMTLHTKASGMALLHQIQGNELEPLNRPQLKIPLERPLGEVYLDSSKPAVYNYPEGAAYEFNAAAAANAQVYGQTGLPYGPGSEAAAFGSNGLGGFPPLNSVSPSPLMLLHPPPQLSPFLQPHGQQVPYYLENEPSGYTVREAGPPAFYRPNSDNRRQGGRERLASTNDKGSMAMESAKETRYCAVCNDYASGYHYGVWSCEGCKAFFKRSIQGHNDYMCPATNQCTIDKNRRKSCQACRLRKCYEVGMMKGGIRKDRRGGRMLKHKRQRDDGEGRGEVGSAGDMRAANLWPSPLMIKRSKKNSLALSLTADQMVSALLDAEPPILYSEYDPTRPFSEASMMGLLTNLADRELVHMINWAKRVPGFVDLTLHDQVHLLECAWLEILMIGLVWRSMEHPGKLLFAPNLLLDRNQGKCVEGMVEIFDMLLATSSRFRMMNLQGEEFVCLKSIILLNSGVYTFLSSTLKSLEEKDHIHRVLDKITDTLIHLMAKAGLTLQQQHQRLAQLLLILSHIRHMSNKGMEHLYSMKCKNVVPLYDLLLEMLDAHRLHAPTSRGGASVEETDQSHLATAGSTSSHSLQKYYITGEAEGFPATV
# Sequence of Androgen receptor (Homo sapiens) (P10275 whole entry, looked up): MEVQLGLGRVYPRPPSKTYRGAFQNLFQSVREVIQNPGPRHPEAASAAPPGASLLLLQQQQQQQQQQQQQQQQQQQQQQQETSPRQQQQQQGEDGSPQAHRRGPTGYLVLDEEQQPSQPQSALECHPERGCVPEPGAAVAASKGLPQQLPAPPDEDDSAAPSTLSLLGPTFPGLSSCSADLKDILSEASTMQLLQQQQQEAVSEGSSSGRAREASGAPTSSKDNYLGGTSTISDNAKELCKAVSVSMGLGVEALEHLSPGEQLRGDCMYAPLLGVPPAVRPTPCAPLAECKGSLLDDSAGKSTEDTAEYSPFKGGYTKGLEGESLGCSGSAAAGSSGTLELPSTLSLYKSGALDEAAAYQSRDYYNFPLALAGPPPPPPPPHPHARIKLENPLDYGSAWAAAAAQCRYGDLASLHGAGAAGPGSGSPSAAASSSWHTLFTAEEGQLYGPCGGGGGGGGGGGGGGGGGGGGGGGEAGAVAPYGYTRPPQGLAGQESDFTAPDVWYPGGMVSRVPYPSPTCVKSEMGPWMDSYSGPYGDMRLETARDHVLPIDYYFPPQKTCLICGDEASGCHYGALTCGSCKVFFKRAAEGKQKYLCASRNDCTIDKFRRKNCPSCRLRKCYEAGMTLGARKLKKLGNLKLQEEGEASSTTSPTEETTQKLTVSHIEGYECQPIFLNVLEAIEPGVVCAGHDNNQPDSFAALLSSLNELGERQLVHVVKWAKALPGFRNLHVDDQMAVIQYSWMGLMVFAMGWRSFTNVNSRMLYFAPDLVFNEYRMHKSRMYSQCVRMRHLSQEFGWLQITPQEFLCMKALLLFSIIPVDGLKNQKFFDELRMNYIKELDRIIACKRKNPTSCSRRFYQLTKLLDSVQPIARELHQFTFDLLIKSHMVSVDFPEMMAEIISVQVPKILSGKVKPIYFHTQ
SMILES,Potency [1],outcome [2],Potency [3],Potency [4],Potency [5],Potency [6],Potency [7],outcome [8],Potency [9],Potency [10],Potency [11],Potency [12],Potency [13],Potency [14],outcome [15],outcome [16],Potency [17],Potency [18],outcome [19],Potency [20]
O=C(O)CCCCC1CCSS1 (stereo not drawn),inactive,inactive,inactive,inactive,inactive,inactive,inactive,inactive,inactive,inactive,inactive,inactive,inactive,inactive,inactive,inactive,,,,
CCCCOC(=O)CCCCCCCCC(=O)OCCCC,inactive,inactive,inactive,inactive,inactive,inactive,inactive,inactive,inactive,inactive,inactive,inactive,inactive,inactive,inactive,,inactive,,,
C=C(C)OC(C)=O,inactive,inactive,inactive,inactive,inactive,inactive,inactive,inactive,inactive,inactive,inactive,inactive,,inactive,inactive,inactive,inactive,inactive,,
CN(C)C=O,inactive,inactive,inactive,inactive,inactive,inactive,inactive,inactive,inactive,inactive,inactive,inactive,inactive,inactive,inactive,inactive,,inactive,,
CC1=NN(c2ccccc2)C(=O)C1,inactive,inactive,inactive,inactive,inactive,inactive,inactive,inactive,inactive,inactive,inactive,inactive,,inactive,inactive,inactive,,,,
CCCCCCCC(=O)OCC(O)CO (stereo not drawn),inactive,inactive,inactive,inactive,inactive,,inactive,inactive,inactive,inactive,inactive,inactive,inactive,inactive,inactive,inactive,,inactive,,
CCOC(=O)C(C)(C)Oc1ccc(Cl)cc1,inactive,inactive,inactive,inactive,inactive,inactive,inactive,inactive,inactive,inactive,inactive,inactive,inactive,inactive,inactive,inactive,,,,
C[C@]12CC[C@@H]3c4ccc(O)cc4C[C@@H](CCCCCCCCCS(=O)CCCC(F)(F)C(F)(F)F)[C@H]3[C@@H]1CC[C@@H]2O (stereo partly drawn),inactive,inactive,,inactive,,,inactive,inactive,inactive,inactive,1.72 µM (active),inactive,,inactive,inactive,inactive,inactive,inactive,inactive,
CO[C@H]1C=CO[C@@]2(C)Oc3c(C)c(O)c4c(O)c(c(/C=N/N5CCN(C)CC5)c(O)c4c3C2=O)NC(=O)/C(C)=C\C=C[C@H](C)[C@H](O)[C@@H](C)[C@@H](O)[C@@H](C)[C@H](OC(C)=O)[C@@H]1C,27.4 µM (active) and inactive,inactive,inactive,24.5 µM (active) and 27.6 µM (active) and 15 µM (active),inactive,,inactive,inactive,27.4 µM (active) and 31 µM (active) and 23.7 µM (active),inactive,inactive,inactive,,inactive,inactive,inactive,inactive,inactive,,
CCOCCO,inactive,inactive,inactive,inactive,inactive,,inactive,inactive,inactive,inactive,inactive,inactive,,inactive,inactive,inactive,,,,
Cc1c(N(C)C)c(=O)n(-c2ccccc2)n1C,inactive,inactive,inactive,inactive,inactive,inactive,inactive,inactive,inactive,inactive,inactive,inactive,,inactive,inactive,,,,,
C1CNCCN1,5.61 µM (active) and inactive,inactive,inactive,inactive,inactive,inactive,inactive,inactive,inactive,inactive,inactive,inactive,,inactive,inactive,inactive,,,,
O=c1c(-c2ccc(O)cc2)coc2cc(O)cc(O)c12,10.7 µM (active),,,inactive,inactive,,inactive,inactive,inactive,inactive,23.9 µM (active) and 17.2 µM (active) and 13.3 µM (active),inactive,,inactive,inactive,,,,inactive,
CCCCCCCCOc1ccc(C(=O)c2ccccc2)c(O)c1,inactive,,,inactive,inactive,inactive,inactive,inactive,inactive,inactive,inactive,inactive,inactive,inactive,inactive,inactive,,inactive,,
CC(C)CC(C)CC(O)CC(C)C (stereo not drawn),inactive,,,inactive,inactive,,,,inactive,inactive,inactive,inactive,inactive,inactive,inactive,inactive,inactive,,,inactive
O=C(O)Cc1cccc2ccccc12,inactive,,,inactive,inactive,,,inactive,inactive,inactive and 1.37 µM (active),inactive,,inactive and 21.7 µM (active),inactive,inactive,inactive,inactive,inactive,,
NCCNc1cccc2ccccc12,61.1 µM (active) and 37.6 µM (active) and inactive,,,54.4 µM (active) and 59.6 µM (active) and inactive,24.3 µM (active) and 59.6 µM (active) and inactive,,,,inactive,inactive,inactive,,,inactive,inactive,inactive,inactive,inactive,inactive,54.4 µM (active) and 59.6 µM (active)
